Sampled rows, rich in hits. Any-hit rate of the full collection: about 0.28%.
Pin1 inhibitor: blocks the human prolyl isomerase Pin1; Potency, µM (doses to about 115 µM), usual class: inhibitors; Pin1 FP peptide displacement, HiFluor488, 10 min; AID 504891; 0.009% of 390,000 active; Q13526; active = well fitted inhibition curve with a large enough effect in the polarisation, with a control signal flat, not every such curve was filed as active; inconclusive = small, poorly fitted or top-dose-only effect, or effect the other way, or a change in a side signal; inactive = no such curve, though single readings can be large or run the other way; the % refers to the polarisation
Tb PFK inh: inhibitors of T. brucei phosphofructokinase; O15648; T. brucei PFK, ADP-Glo luminescence; Potency, µM (titrated, usually from 57.5 µM), most hits filed as inhibitors; 0.17% of 330,000 active; AID 485367; also: nearly all actives have a fitted effect of over 60% in size
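PFK 1.25 nM, F6P 0.5 mM, ATP 0.1 mM, 0.1 M TEA pH 8.0, 5 mM MgCl2, 0.01% Tween20, 0.1% BSA; 45 min RT. ADP-Glo readout. qHTS titration up to 57 uM; curves fitted, compounds curve-classed.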
USP2a block: USP2a (human) protease inhibition; 0.01% of 330,000 active; USP2 core, Ub-CHOP2 coupled fluorogenic reporter, 485/531; O75604; Potency, µM (titrated, usually from 38.3 µM), hits mostly inhibitors; AID 463254
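Cell-free coupled assay: 10nM USP2 core preincubated 30min RT with compound in Tris-HCl pH 8.0/CaCl2/CHAPS buffer, then 25nM Ub-CHOP2 and 25nM reporter substrate; fluorescence (Ex 485/Em 531) read after 60min RT, normalized to NEM inhibition, concentration-response curves fitted.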
PI4K2A inh: blocks human PI4K2A kinase activity; purified PI4K2A, ADP-Glo luminescence, 1 h; active compounds read low; Q9BTU6; 0.13% of 420,000 active; activity change, negative = inhibition, % at 76.9 µM; AID 1346378; in the data active = activity change below about -50%; inconclusive = mostly about -30% to -49%
Target sequence (Q9BTU6 whole entry, looked up): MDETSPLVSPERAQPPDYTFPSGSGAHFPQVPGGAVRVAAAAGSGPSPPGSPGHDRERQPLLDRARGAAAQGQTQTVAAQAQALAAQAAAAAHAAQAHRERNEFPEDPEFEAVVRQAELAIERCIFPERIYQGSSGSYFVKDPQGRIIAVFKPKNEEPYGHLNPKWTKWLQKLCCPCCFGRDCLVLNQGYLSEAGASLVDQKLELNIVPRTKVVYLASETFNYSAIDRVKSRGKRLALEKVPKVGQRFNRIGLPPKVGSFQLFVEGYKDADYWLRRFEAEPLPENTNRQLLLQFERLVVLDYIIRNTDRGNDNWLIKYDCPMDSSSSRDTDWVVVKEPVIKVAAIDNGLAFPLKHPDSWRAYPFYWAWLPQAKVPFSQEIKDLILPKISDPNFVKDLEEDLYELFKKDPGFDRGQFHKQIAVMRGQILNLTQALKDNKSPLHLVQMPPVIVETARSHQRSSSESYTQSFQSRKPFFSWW
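Compounds are screened against recombinant PI4K2A using PI as substrate and ATP, the latter dispensed at 300 microM. Reactions run one hour at ambient temperature before ADP-Glo detection; full inhibition defined by wells lacking enzyme.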
Tb PGK inh: T. brucei PGK inhibition; P07378; AID 602233; PGK/GAPDH coupled, Kinase-Glo luminescence, 60 min; 0.043% of 380,000 active; Potency, µM (top dose mostly 57.5 µM), hits mostly inhibitors; also: nearly all actives have a fitted effect of over 60% in size
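Recombinant glycosomal PGK reaction used 1,3-bisphosphoglycerate generated in-well by GAPDH (100nM final) in 100mM TEA pH 7.6, 5mM MgCl2, 0.01% Tween-20. After 60 minutes at room temperature, ATP was read by Kinase-Glo Plus luminescence end-point.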
Each line names hits and unclear results; the compound was inactive in the other large screens; ! = not confirmed by another sample. Unless noted, calls follow the shape of the dose curve; as a rule, active = well fitted curve in the direction sought with a large enough effect; inconclusive = small, poorly fitted or top-dose-only effect, or another doubt; inactive = no such curve, though single readings can be large; an effect the other way counts as inactive or inconclusive.

COc1cccc(NC(=O)C2CCC(CNS(=O)(=O)c3csc(C(N)=O)c3)CC2)c1 (stereo unspecified)	PI4K2A inh -66.3 (no result: Tb PFK inh, USP2a block)
Cn1nnc(-c2ccc(OCc3ccccc3F)cc2)n1	PI4K2A inh -56.3
NC(=O)C1CCN(c2ncc(-c3ccc4c(c3)OC(F)(F)O4)s2)CC1	none (no result: Tb PFK inh, USP2a block, PI4K2A inh, Tb PGK inh)
N#Cc1cccc(OC2=NS(=O)(=O)c3ccccc32)c1	none (no result: Tb PFK inh, USP2a block, PI4K2A inh, Tb PGK inh)
COc1cc(/C=C2/C(=O)N(c3cccc(Br)c3)N=C2C)cc(OC)c1O	PI4K2A inh -54.0
Cc1cccc(C(=O)Nc2sc(C(=O)N3CCCC3)c(C)c2C#N)c1	PI4K2A inh -75.1
CCCCCCSc1ccc([C@@H]2[C@H]3C(=O)N(C)C(=O)[C@H]3[C@]3(C(=O)OC)CCCCN23)cc1	Pin1 inhibitor inconclusive
O=C(N/N=C/c1cc(Cl)cc([N+](=O)[O-])c1O)NC12CC3CC(CC(C3)C1)C2	Tb PGK inh 11.2µM (no result: Pin1 inhibitor)
CC(C)(C)OC(=O)Nc1ncnc2c1C(c1ccccc1)c1c(ccc3ccccc13)O2 (stereo unspecified)	none (no result: Tb PFK inh, USP2a block, PI4K2A inh, Tb PGK inh)
COc1ccc(OC)c(/C=N/NC(=O)c2[nH]ncc2Br)c1	none
O=C(O)C1OC(Oc2c(-c3ccc(O)c(O)c3)oc3cc(O)cc(O)c3c2=O)C(O)C(O)C1O (stereo unspecified)	Pin1 inhibitor inconclusive, Tb PFK inh inconclusive, Tb PGK inh 25.1µM
O=C(Nc1ccc2nc(-c3ccco3)c(-c3ccco3)nc2c1)N1CCCCCC1	Pin1 inhibitor inconclusive, PI4K2A inh -50.6
Cc1cccc(C#Cc2ccccc2)n1	PI4K2A inh -50.4!
CCOc1cccc(CNc2ccc(O)cc2)c1OCc1ccccc1Cl	Pin1 inhibitor inconclusive, PI4K2A inh -53.0!
CCCCCCSc1ccc([C@@H]2[C@@H]3C(=O)N(CC)C(=O)[C@@H]3[C@]3(C(=O)OC)CCCCN23)cc1	PI4K2A inh -51.8
Cc1ccc(-c2cnn(-c3ccccc3)c2N)cc1	PI4K2A inh -76.1, Tb PGK inh inconclusive
CN=c1scc(-c2ccccc2F)n1/N=C/c1ccc(O)c(O)c1O	Pin1 inhibitor inconclusive, USP2a block 12.6µM, Tb PGK inh inconclusive
Nc1ccc(C#Cc2ccccc2)cc1	none
O=C(O)CCNc1cc(N2CCN(C(=O)c3ccco3)CC2)c2noc3c2c1C(=O)c1ccccc1-3	Pin1 inhibitor inconclusive, Tb PFK inh inconclusive, USP2a block inconclusive, PI4K2A inh -61.0, Tb PGK inh inconclusive
C[C@@H]1[C@@H](Sc2ccccc2)CC(=O)O[C@@H]1c1ccc(-c2ccccc2)cc1	PI4K2A inh -62.7 (no result: Tb PFK inh, USP2a block)
CC(=O)/C=C/C=C1/C2CCC(C2)C1(C)C (stereo unspecified)	none (no result: Pin1 inhibitor, Tb PFK inh, USP2a block, Tb PGK inh)
Cc1ccc(NC2C(=O)NC(=O)NC2=O)cc1	PI4K2A inh -58.9 (no result: Tb PFK inh, USP2a block)
Cn1c(NCc2ccccc2)cc(=O)n(C)c1=O	none
O=c1c(C2CC(c3ccc(-c4ccc(Br)cc4)cc3)Cc3ccccc32)c(O)sc2ccccc12 (stereo unspecified)	none (no result: Pin1 inhibitor, Tb PFK inh, USP2a block, Tb PGK inh)
COc1ccc(-c2ccc(SC)nn2)cc1	Tb PFK inh inconclusive, PI4K2A inh -72.3, Tb PGK inh inconclusive
CCOc1ccc(/C=N/NC(=O)c2[nH]ncc2Br)c(O)c1	Tb PFK inh inconclusive, PI4K2A inh -74.9, Tb PGK inh inconclusive
CCC(C)(CCN1CCOCC1)N(Cc1cc2ccccc2n(C)c1=O)C(=O)C1CCCCC1 (stereo unspecified)	none (no result: Tb PFK inh, USP2a block, PI4K2A inh, Tb PGK inh)
Cc1c(C(=O)N2CCCC2)sc(NC(=O)c2cccc(Cl)c2)c1C#N	none
CN1CCN(C2=C(Cl)C(=O)c3ccccc3C2=O)CC1	Pin1 inhibitor 67.5µM, PI4K2A inh -55.0, Tb PGK inh inconclusive (no result: Tb PFK inh, USP2a block)
O=C1C(Cl)=C(N2CCC(C(=O)O)CC2)C(=O)c2ccccc21	none
COc1cc(/C=C2/C(=O)N(c3ccc(Br)cc3)N=C2C)cc([N+](=O)[O-])c1O	none (no result: Pin1 inhibitor, PI4K2A inh, Tb PGK inh)
COc1ccc(CN(Cc2ccccc2)C(=O)c2ccccc2N)cc1COc1ccc(NC(C)=O)cc1	none (no result: Tb PFK inh, USP2a block, PI4K2A inh, Tb PGK inh)
Cn1c(CNc2ccccc2)cc(=O)n(C)c1=O	PI4K2A inh -69.3
CN(CCOC(=O)/C=C/c1ccco1)Cc1ccccc1	Pin1 inhibitor inconclusive, Tb PFK inh inconclusive, Tb PGK inh 11.2µM
COC(=O)c1cc(Cl)ccc1NS(=O)(=O)C(F)(F)F	none (no result: Pin1 inhibitor, Tb PFK inh, USP2a block, Tb PGK inh)
Nc1ccc([N+](=O)[O-])c(C(F)(F)F)c1	none (no result: Pin1 inhibitor, Tb PFK inh, USP2a block, Tb PGK inh)
CCOC(=O)Cc1ccc2sc(-c3ccccc3)nc2c1	PI4K2A inh -71.7, Tb PGK inh inconclusive

Source: PubChem
